# In all, about 33,000 sequences were measured (“e-score”: median about -0.037, highest 2% from about 0.34 on). For the sample, the highest values were picked, then their nearest neighbours and some sequences at random.
# Biological target: T1, GST-Rok (full length) (Bacillus subtilis subsp. subtilis str. …, UniProt O34857 1-191)
# T1 sequence: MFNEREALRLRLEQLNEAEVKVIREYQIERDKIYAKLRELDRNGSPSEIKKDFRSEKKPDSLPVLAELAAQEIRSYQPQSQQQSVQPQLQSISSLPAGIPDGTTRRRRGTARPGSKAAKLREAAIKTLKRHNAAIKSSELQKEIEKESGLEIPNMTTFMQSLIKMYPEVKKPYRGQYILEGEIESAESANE
# Assay: protein binding microarray; Rok is a gene silencer of Bacillus subtilis; high values mean tight binding
# Conditions: protein: recombinant; tags: GST (pTH5325, pDEST15-Magic modified); dsDNA, one strand shown
# How it was run: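 Every oligonucleotide joins a 25-mer constant primer to a 35-mer variable part drawn from a de Bruijn sequence of order 10, so each non-palindromic 8-mer appears at least 32 times and each palindromic 8-mer 16 times. The preference for every 8-mer is reported as a unitless, rank-based enrichment score (E-score). This score spans 0.5 for the most favored 8-mer to −0.5 for the most disfavored.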
row,Sequence,binding signal [E-score]
1,GCCTACTA,0.0988
2,ATATTATA,0.425
3,AGTTTGTC,0.0187
4,AACTCAGG,0.0467
5,CATTTGCG,-0.059
6,TATGGGCA,-0.0796
7,CGATCTAC,0.371
8,GCAACTAC,0.308
9,GTAGTATA,0.423
10,GTAATTAA,0.181
11,AGTGAAAC,-0.00421
12,CTAAAATA,0.262
13,CGAGTAAC,0.156
14,AGTATATA,0.451
15,CAGTAACA,0.0586
16,ATGTCGCG,-0.0435
17,CTAGCTAC,0.198
18,CTTGTCTC,0.0221
19,ATATAGGA,0.195
20,CTCGCTAA,-0.0951
21,ATACTATC,0.378
22,ATAAAATG,0.203
23,AACTTATC,0.134
24,CTATATAC,0.341
25,CGAACTAC,0.358

row,Sequence,binding signal [E-score]
1,GTATTATA,0.35
2,ATGGTAGA,0.444
3,ATTAATAA,0.182
4,AATCAATA,0.296
5,ATCTACCA,0.48
6,AGTCAATA,0.322
7,ACAATAAC,0.214
8,GCTCCATA,0.0969
9,GGATACTA,0.211
10,CATACAAA,0.288
11,GCGACTGA,0.0748
12,ATTTACAG,0.24
13,AATTTCGA,0.352
14,GAACTCGC,-0.0505
15,CTAGCTTA,0.26
16,AGTATACT,0.338
17,ATATCCTA,0.36
18,ACATAACT,0.347
19,CGGTAATA,0.372
20,AGGGAATC,0.0103
21,CACTAGAA,0.224
22,AGTTTCCA,0.18
23,CGCGGCAA,0.00655
24,CATAGTTA,0.244
25,CAGGCATG,-0.176

row,Sequence,binding signal [E-score]
1,CACGTTGA,0.088
2,CACTACGA,0.174
3,ACGCGAAA,-0.0244
4,CATCGTTC,-0.0505
5,ATCTACAA,0.276
6,GACCAAGA,0.0064
7,GATTACTA,0.2
8,ATACATAC,0.372
9,ATGTTATC,0.206
10,ATATGGAG,0.202
11,CCTCACAG,-0.0675
12,GGTATTTA,0.356
13,ATATACTG,0.391
14,CGCGTTAG,0.07
15,CTTAGCAC,-0.0712
16,ATATCGAT,0.316
17,CAGTATAA,0.312
18,ACTTACCT,0.0398
19,ACAACTAT,0.33
20,CATACTAC,0.376
21,CAAACAAC,0.00627
22,GAACCAGC,-0.148
23,ACAAATTC,0.238
24,TAAACCTA,0.181
25,CGGAATTA,0.239

row,Sequence,binding signal [E-score]
1,AACTAGAT,0.369
2,ATATACAC,0.339
3,ACGTTCTC,0.0202
4,ACTTCACT,0.0809
5,AACTAGTA,0.471
6,ATCCTATG,0.106
7,GTATAACA,0.208
8,GTTCTTAA,0.122
9,ACATATTC,0.27
10,CCTATCCA,-0.0329
11,GCCTGTAC,-0.0711
12,GACTAGAA,0.15
13,CGCCTATA,0.00134
14,ACCTAGGG,-0.142
15,ACTTTTAC,0.224
16,CATAATTA,0.362
17,AAGCGACT,0.0908
18,CTACAATA,0.291
19,CTAACGAG,0.0146
20,GGTACTAA,0.138
21,GCGGTAGA,0.337
22,CTGACCAC,-0.141
23,GCATTCCA,-0.149
24,ATCGTTTC,0.14
25,AATAAACG,0.0748

row,Sequence,binding signal [E-score]
1,GGAATCAA,0.103
2,ACTGCCAC,-0.0928
3,AAGCTAAG,-0.0658
4,ATAAGAGA,-0.0183
5,ACTATAGA,0.174
6,CAAGAAAA,-0.0182
7,TCTAGTCA,0.183
8,AATGCACG,-0.0533
9,AAGCCTGA,-0.131
10,GTTACTAA,0.283
11,ATATTAAG,0.275
12,ATACAATG,0.254
13,GAGCCCAA,-0.192
14,TGGTAGAA,0.468
15,CAAAATAA,0.0897
16,ACTAAAAT,0.406
17,CAAGTAGA,0.286
18,AGCATGTC,0.0983
19,CAAACCAG,-0.185
20,AGCTACCT,0.164
21,TAGGCTAA,-0.112
22,ACTGTCAC,0.011
23,ACGTAAAG,0.0236
24,AATAATAG,0.388
25,TGGCGCAA,-0.0245

row,Sequence,binding signal [E-score]
1,CGATATTC,0.194
2,GGGGTAGA,0.011
3,AAGTAGAA,0.305
4,AGCTGCAC,0.104
5,AAGGTAGA,0.288
6,AACTACGC,0.201
7,AATAGCTG,0.206
8,CCGCTAGG,-0.19
9,TAGGTAGA,0.361
10,TACTATAA,0.439
11,ATTAGATC,0.293
12,GAGAAATA,0.305
13,CTGGTAAC,0.176
14,TTTAGAAA,0.183
15,CTAAACGA,-0.072
16,AATACAGA,0.0991
17,ATATAGAG,0.208
18,ATAATTAC,0.385
19,ATATAGAT,0.416
20,GAAACCGA,-0.119
21,CAACTATC,0.192
22,AATAGTAT,0.292
23,GGTAGATA,0.451
24,TAATTAAA,0.259
25,CGTACAAC,0.103

row,Sequence,binding signal [E-score]
1,ATAGGTCC,0.123
2,CTCACTGC,0.0486
3,AAAACGAC,-0.0861
4,AATATTGG,0.103
5,GTGCTTTA,-0.00122
6,CGGTATAA,0.28
7,CATTTTAC,0.349
8,CACGTATA,0.243
9,TATATTAA,0.364
10,ATACTTAA,0.0668
11,CTATAATC,0.279
12,GGAAAATA,0.37
13,AGCCGTGC,-0.157
14,TGCTGCAA,-0.149
15,ACCAAGGT,-0.0988
16,AGTATAGA,0.159
17,GACAATGA,-0.0569
18,AAACTAAA,0.324
19,AGTAATAA,0.197
20,AGTAACAT,0.242
21,TCATATAA,0.192
22,CTTATGTA,0.111
23,ATTTAGTA,0.363
24,TCGCACAA,0.0863
25,ATGCTATA,0.339

row,Sequence,binding signal [E-score]
1,CCTGCGAA,-0.196
2,CAATGATG,0.161
3,CAACTTTC,0.15
4,TAAGCCTA,-0.0764
5,CCATAAAC,-0.00276
6,AAGTAACT,0.225
7,GCTCCGGA,-0.102
8,AAATTTAC,0.336
9,ACTTGATG,-0.00809
10,AACATAAG,0.23
11,CGTATATA,0.28
12,CACTAAAA,0.293
13,GATAAATA,0.313
14,ATTGTTTA,-0.087
15,CATCTATC,0.289
16,TAGCGTAA,0.144
17,GTAGCTAC,0.436
18,CCTTTCTA,0.158
19,ATACGTAA,0.323
20,AGCTACCC,-0.139
21,AACCATCC,-0.0159
22,ACCCGCAG,-0.2
23,AGAAACTA,0.412
24,ATAGTTTA,0.346
25,AGATAGTG,0.199

row,Sequence,binding signal [E-score]
1,ACTAGAGA,-0.0107
2,AGTAATCG,0.0386
3,AGAAACTC,0.158
4,CATTAGCA,-0.0362
5,CCATTTAC,0.0848
6,AGATAACA,0.241
7,ACTACCAT,0.352
8,ATTAACTG,0.14
9,AGCGAGCA,-0.18
10,GAAAAATA,0.279
11,CGAATATA,0.321
12,AATTCCGT,-0.114
13,AGTAGTAG,0.349
14,AGATATAC,0.238
15,AATCTCCG,0.0469
16,ATCGATAC,0.213
17,ACTGTGGA,-0.123
18,CTTACTAA,0.222
19,ACACTAGT,0.32
20,ACTAGTCA,0.352
21,GTAGAAAA,0.387
